Bioassay records as filed in PubChem BioAssay.
Compounds with a hit are over-represented: about 1.4% of the library has one in this group of screens.
12-LOX inh: blocks human arachidonate 12S-lipoxygenase. 580,000 tested, 1.1% active. purified 12hLO, xylenol orange hydroperoxide absorbance. P18054. Potency, µM (series often up to 108 µM), for inactives: at the top dose activity change, negative = inhibition, actives largely listed as inhibitors; further: potency means the concentration at half of the fitted maximal effect; on the % scale 0 is the no-effect control and ±100 the full control effect
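Hydroperoxide product was detected by ferrous iron/xylenol orange as the 573 to 405 nm absorbance ratio. Arachidonic acid at 40 uM (final) was turned over for 30 min at room temperature by 150 nM human 12hLO, pH 7.0 Hepes buffer, after 15 min compound preincubation.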
S-ASM inh: inhibitors of human secretory acid sphingomyelinase. 340,000 tested, 0.006% active. Potency, µM (series often up to 57.5 µM), inactives show top-dose activity change, negative = inhibition, most hits filed as inhibitors. placental ASM, HMU-PC fluorogenic substrate, 60 min. AID 504937; further: potency means the concentration at half of the fitted maximal effect
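Human placenta-derived ASM enzyme was preincubated with compound for 10 minutes at room temperature, then given fluorogenic substrate HMU-PC0 (9 uM final) for 60 minutes at 37 °C; a pH 10 stop preceded fluorescence reading at Ex 386/Em 447 nm.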
Vif-APOBEC3G blk: inhibitors of Vif-APOBEC3G interaction. Q9HC16. HeLa A3G-eYFP + Vif (tagged APOBEC3G with the HIV-1 protein that degrades it), YFP fluorescence, overnight. Potency, µM (series often up to 46.1 µM), for inactives: top-dose activity, negative = active, hits mostly inhibitors. 410,000 tested, 0.076% active. AID 602310; further: potency means the concentration at half of the fitted maximal effect; on the % scale 0 is the no-effect control and ±100 the full control effect; nearly all actives have a fitted effect of over 60% in size
Target sequence (Q9HC16 whole entry, looked up): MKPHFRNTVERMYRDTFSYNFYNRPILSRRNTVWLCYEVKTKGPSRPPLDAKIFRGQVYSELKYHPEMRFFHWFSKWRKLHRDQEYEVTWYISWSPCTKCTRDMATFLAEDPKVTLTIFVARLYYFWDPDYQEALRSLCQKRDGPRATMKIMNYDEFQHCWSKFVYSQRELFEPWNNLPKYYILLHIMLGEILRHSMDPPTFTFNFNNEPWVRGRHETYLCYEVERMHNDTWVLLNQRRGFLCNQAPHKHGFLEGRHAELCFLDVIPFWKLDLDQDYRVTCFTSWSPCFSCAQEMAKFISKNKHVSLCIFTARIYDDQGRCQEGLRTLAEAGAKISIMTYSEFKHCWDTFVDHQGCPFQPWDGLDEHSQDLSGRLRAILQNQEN
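Read-out is eYFP fluorescence (Ex 488/Em 500-530) from Vif-expressing HeLa A3G-eYFP cells; more signal means A3G escaped Vif-mediated degradation. Cells plated overnight, compound pinned in, incubated overnight at 37 deg C.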
TSG101-PTAP inh: blocks PTAP/TSG101 interaction to inhibit HIV-1 budding. Q99816. Fluorescence polarization, FITC-PTAP peptide / Tsg101 binding. 340,000 tested, under 10 active. Potency, µM (doses to about 115 µM), without a hit: top-dose activity change, negative = inhibition, usual class: inhibitors; active means well fitted inhibition curve with a large enough effect in the main read-out, with a control signal flat, not every such curve was filed as active; inconclusive means small, poorly fitted or top-dose-only effect, or effect the other way, or a change in a side signal; inactive means no such curve, though single readings can be large or run the other way; further: potency means the concentration at half of the fitted maximal effect; % of control where 0% means no effect
Target sequence (Q99816 whole entry, looked up): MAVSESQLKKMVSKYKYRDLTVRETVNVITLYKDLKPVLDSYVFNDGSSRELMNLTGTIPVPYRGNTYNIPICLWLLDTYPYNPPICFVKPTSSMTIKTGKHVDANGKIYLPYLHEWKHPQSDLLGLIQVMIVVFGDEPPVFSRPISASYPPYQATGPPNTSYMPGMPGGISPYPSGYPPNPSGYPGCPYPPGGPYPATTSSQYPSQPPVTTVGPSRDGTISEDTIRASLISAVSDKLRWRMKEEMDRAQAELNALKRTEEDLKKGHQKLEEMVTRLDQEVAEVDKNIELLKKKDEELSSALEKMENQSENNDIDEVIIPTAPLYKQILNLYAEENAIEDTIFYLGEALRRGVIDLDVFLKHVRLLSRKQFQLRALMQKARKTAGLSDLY
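Tsg101 binding domain (10 uM final) was mixed with compound and a FITC-labeled PTAP peptide (50 nM final) in HEPES pH 7.5 buffer with NaCl, Tween 20, EDTA and TCEP; fluorescence polarization was read after 20 min at r.t.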
pAkt inh: inhibitors of Akt phosphorylation | Neuro2A IGF-stimulated pAkt S473 HTRF, 20 min; active compounds read low | activity change, % for hits at 50 µM | 360,000 tested, 0.32% active; in the data active means activity change below about -80%; inconclusive means mostly about -51% to -80%; further: on the % scale 0 is the no-effect control and ±100 the full control effect
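Single-point screen (50 µM final compound) in Neuro2A cells stimulated 20 min with 6 nM IGF at 37 deg C. After lysis, Ser473-phosphorylated Akt read by HTRF (ex 330 nm, em 615/665 nm) as the 665/615 ratio.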
Vif-APOBEC3F blk: inhibitors of Vif-A3F interaction | HeLa A3F-eYFP + Vif (tagged APOBEC3F with the HIV-1 protein that degrades it), YFP fluorescence increase | Potency, µM (highest dose often 46.1 µM), for inactives: at the highest dose activity, negative = active | 390,000 tested, 0.2% active; further: potency means the concentration at half of the fitted maximal effect; % of control where 0% means no effect; nearly all actives have a fitted effect of over 65% in size
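Fluorescence increase (Ex 488/Em 500-530) after overnight compound treatment at 37 deg C flags inhibition of Vif-driven A3F-eYFP loss in stable HeLa A3F-eYFP/Vif cells seeded overnight beforehand.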
Starred values were filed as active, the others as inactive; i = inactive; ? = inconclusive; · = no result shown; ! = not active in a repeat; [ ] = dose if it differs, or a comment. Unless noted, the call rests on the fitted dose curve; in most records, active means well fitted curve in the direction sought with a large enough effect; inconclusive means small, poorly fitted or top-dose-only effect, or another doubt; inactive means no such curve, though single readings can be large; an effect the other way counts as inactive or inconclusive.

SMILES | 12-LOX inh | S-ASM inh | Vif-APOBEC3G blk | TSG101-PTAP inh | pAkt inh | Vif-APOBEC3F blk
N#C/C(=C\c1coc2ccc(O)cc2c1=O)C(=O)Nc1nc2ccccc2s1 | 11.2µM* | -4.9% | ? | ? | i | ?
CCOc1ccc(NC(=O)CSc2nc(-c3cccs3)cc(C(F)(F)F)c2C#N)cc1 | -9.4% | · | 0.2% | · | · | 0.4%
O=C(Cc1ccccc1)NCCC1=CCCCC1 | -1.8% | 0.3% | 2.8% | -4.7% | i | -0.3%
C=C1C(=O)CC2=C1[C@](Cc1ccc(F)cc1)(C(=O)OC)N(C(=O)c1ccccc1)C2 | ? | · | · | · | i | ·
Cc1cccc(OCC(=O)N2CCN(C(=O)CCC3CCCC3)CC2)c1 | -0.7% | -2.1% | -1.0% | -5.3% | · | -9.1%
Cc1c(OCC(F)(F)F)ccnc1CSc1nc2ccccc2[nH]1 | 0.0% | -3.6% | -4.0% | -6.7% | i | ·
FC(F)(F)c1ccc(Cl)c(N/N=C/c2ccc(OCc3ccccc3)cc2)c1 | 2.51µM* | · | · | · | · | ·
CC(=O)c1c(C)[nH]c(C(=O)Cn2cnc3cc(F)ccc3c2=O)c1C | -4.0% | · | · | · | · | ·
CCN1CCN(C(=O)/C=C/c2c(F)cccc2Cl)CC1 | ? | 3.8% | -1.9% | -1.7% | i | -3.0%
Cc1nc(-n2nc(C)c(Cl)c2C)sc1C(=O)N1CCCCC1C (stereo unspecified) | 25.4% | · | · | · | · | ·
C=C1C(=O)C=C2CN(C(=O)c3ccccc3)[C@@](Cc3ccc(F)cc3)(C(=O)OC)[C@@H]12 | · | -2.5% | 7.08µM* | 1.6% | i | -9.8%
COc1ccc(/C=C2/C(=O)ON=C2C)cc1Br | ? | -1.5% | 2.1% | -0.5% | i | -5.3%
COc1cc(N=Nc2cccc(S(N)(=O)=O)c2)c2ccccc2c1N | 6.31µM* | ? | ? | -1.3% | i | 25.1µM*
CNC(=O)/C(C#N)=C\c1ccc(CNS(=O)(=O)c2ccc(Cl)cc2)o1 | 44.7µM* | 7.4% | -0.3% | -7.5% | i | -0.9%
CCC(=O)N/N=C(\C)CC(=O)Nc1ccc(F)cc1 | -1.9% | 4.1% | 4.2% | 0.3% | i | -2.6%
Cc1cccc(CNc2ncncc2-c2ccc3c(c2)OCO3)c1 | -19.9% | · | · | · | · | ·
CC(=O)N[C@@H]1C[C@H](Cn2cc(C3CC3)nn2)[C@@H](O)[C@H]1O | 69.5%[176 µM] | · | · | · | · | ·
Cc1cc2nc(SCCOC(=O)Nc3ccccc3)nc(C)c2cc1C | -17.6% | -25.1% | 0.3% | 0.3% | i | 0.4%
Cc1ccccc1/C=N/N1C(=O)CSC1=S | -13.4% | 3.9% | -0.8% | -0.6% | i | 0.1%
COc1nccnc1NS(=O)(=O)c1ccc(NC(=S)NC(=O)c2ccccc2F)cc1 | 44.7µM* | -0.3% | -1.1% | -1.1% | i | 12.6%
Cc1ccc(-c2ccc(CN3C(C)C(=O)N(Cc4cn(Cc5ccco5)nn4)CCS3(=O)=O)cc2)cc1 (stereo unspecified) | 11.2µM* | · | -18.3% | · | i | 1.9%
Cc1nc2ccccc2c(C)c1C(=O)c1ccc(Cl)cc1 | 7.94µM* | · | · | · | · | ·
COc1cccc(CC(=O)NC2CCCN(Cc3ccc(Cl)cc3)C2)c1 (stereo unspecified) | ? | -1.8% | 0.5% | -2.1% | i | 11.8%
COc1ccc(CN2CCCC3(Cc4ccccc4CNC3=O)C2)cc1 (stereo unspecified) | 7.8%[6.33 µM] | · | · | · | · | ·
O=C(O)C(c1c[nH]c2cc(Cl)ccc12)N1CCN(C/C=C/c2ccccc2)CC1 (stereo unspecified) | 44.7µM* | · | · | · | · | ·
SMILES | 12-LOX inh | S-ASM inh | Vif-APOBEC3G blk | TSG101-PTAP inh | pAkt inh | Vif-APOBEC3F blk
CC(=O)Nc1sc(C)c(C)c1C(=O)OCC(=O)Nc1ccccc1 | 6.4% | -0.6% | ? | -6.0% | i | 11.2µM*
COC(=O)CN1C(=S)N(c2ccc(Cl)cc2)C(=O)C1CC(=O)Nc1ccc(Cl)cc1 (stereo unspecified) | 35.5µM* | ? | -10.5% | -0.2% | i | -3.1%
Cc1cc(Br)c(NC(=O)C(C)C)cc1C | 10.7% | · | · | · | · | ·
C/C(=N\Nc1nc2c(s1)CCCC2)c1ccc(Cl)cc1 | 39.8µM* | -3.0% | -8.2% | 0.3% | i | -10.3%
CCCNc1nc(-c2ccc(S(=O)(=O)N3CCCCCC3)cc2)cs1 | 31.6µM* | · | · | · | · | ·
N#CC(c1ccncc1)(c1ncc(C(F)(F)F)cc1Cl)N1CCOCC1 (stereo unspecified) | 44.7µM* | -3.4% | -1.9% | 0.0% | i | 11.6%
CCc1nc2ccccc2c(C(=O)OCC(=O)NC(C)C(C)C)c1C (stereo unspecified) | 11.1% | · | · | · | · | ·
Cn1cccc1CNC1CCCC1 | -3.4%[57.4 µM] | 0.9% | 1.2% | -0.6% | i | 6.2%
CN(C)c1ccc(/C=C(/C#N)C(=O)Nc2nc3c(s2)CCN(Cc2ccccc2)C3)cc1 | -17.7% | -3.1% | 5.62µM* | ? | i | ?
Cc1ccc(S(=O)(=O)Nn2c(O)c(C=C3N=c4ccccc4=N3)sc2=S)cc1 | 35.5µM* | -10.0% | -1.5% | -3.1% | i | -8.2%
CCN(CC)c1ccc(/C=C/c2ccccn2)cc1 | · | · | 3.16µM* | · | · | ·
COc1ccc(C2SCC(=O)N2c2nc3ccccc3s2)cc1 (stereo unspecified) | 2.2% | 34.8% | -1.9% | -0.7% | i | -0.2%
CC1(C)CC(=O)C2=C(C1)Nc1ccccc1NC2c1cccnc1 (stereo unspecified) | 27.2% | 1.5% | 6.3% | -3.8% | i | -7.7%
Cc1ccc(CN=Cc2[nH]c3ccc(Br)c(Cl)c3c2O)cc1 | ? | -13.6% | ? | 6.9% | i | ?
CCCCCNC(=O)C(c1ccc(OC)cc1)n1c(=O)c(-c2ccco2)nc2ccccc21 (stereo unspecified) | 5.62µM* | · | · | · | i | ·
COc1cccc(N2C(=O)NC(=NC3CCCCC3)C23CCN(Cc2cccnc2)CC3)c1 | 2.2% | · | · | · | · | ·
CCOc1ccccc1/C=C/C(=O)c1ccc(Cl)cc1 | -2.3% | -1.5% | -7.6% | 2.6% | i | -1.3%
Cc1ccc(C2=NOC(=O)/C2=C\C=C\c2ccccc2)cc1 | 1.12µM* | -0.4% | ? | 0.9% | i | 0.6%
CCCNC(=O)N(C1CCOCC1)C1CCN(S(=O)(=O)c2ccc(C)cc2C)CC1 | 20.0% | · | · | · | · | ·
CCOC(=O)c1c(-c2ccco2)csc1N | -1.1% | 0.1% | -0.8% | 0.9% | -123.6%* | -4.8%
O=C(NC(=S)NCCC1=CCCCC1)c1ccco1 | 44.7µM* | -0.1% | -8.5% | 1.0% | i | ?
Cc1c(-c2cccc(Cl)c2)nc2ccccc2c1C(=O)NC1CCCCC1C (stereo unspecified) | 3.6% | · | · | · | · | ·
Cc1ccc(CNC(=O)CSc2nc3cc([N+](=O)[O-])ccc3o2)cc1 | -17.8% | · | · | · | · | ·
Cc1cc(S(=O)(=O)NCCO)ccc1F | 22.1% | · | · | · | · | ·
Cc1ccc(NC(=O)Cn2c(O)c(N=NS(=O)(=O)c3ccc(C)cc3)c3ccccc32)cc1 | 14.1µM* | ? | -6.5% | -5.4% | i | 7.3%
OC(C#CCN1CCC(c2ccccc2)C1)(c1ccccc1)C1CCCCC1 (stereo unspecified) | 0.891µM* | · | · | · | · | ·
